According to PubChem BioAssay (NCATS):
Records with an inconclusive call do not appear. A call without a number means that no potency is given here. The source made the active and inactive calls. Calls come from the whole dose curve; as a rule, active = well fitted activation curve with a large enough effect; inconclusive = small, poorly fitted or top-dose-only effect; inactive = flat fitted curve, though single readings scatter.

Test: Cell Proliferation Assay against the TMD8 Cell Line (Caspase readout at 16 hrs) (AID 651712)
Details: TMD8 lymphoma cells, caspase activation luminescence; series mostly up to 46.1 µM
Text: One class of targeted therapeutics showing early clinical success in killing of ABC DLBCL lines are small molecule inhibitors of the Bruton tyrosine kinase (BTK) 11. Thus, we chose to investigate what additional compounds, if any, would synergize with the BTK inhibitor Ibrutinib (PCI-32765).
Prior to any combination assays, using an NCATS developed oncology compound library called the Mechanism of Interrogation Plate (MIPE), two well studied ABC DLBCL lines (TMD8 and HBL1) were screened using a cell viability assay (CellTiterGlo) and a 12-point titration series for each single agent. These initial experiments offered insight into the concentration range that offered the best coverage of activity and non-activity to assure relevant data is generated. In addition to the viability signature associated with this library, we examined the apoptotic response of each agent versus the TMD8 line as judged by caspase 3/7 activation. Activity was assayed at both 8 and 16 hour time-points to gain an appreciation of which agents induced an apoptotic response in a reasonable timeframe from a therapeutic exposure perspective. MIPE was also assayed for single agent viability in a human mesenchymal stem cell (hMSC) line as a surrogate of each library members potential therapeutic index.
The combination plates were then generated by choosing 20 of the best compounds from this single agent screen and plated in the presence of the BTK inhibitor. The first analysis was carried out using 6x6 dose response blocks for each of the 20 compounds. […] In addition to the cell viability assay, the parallel caspase 3/7 activation and viability in hMSC assays were carried out in the 10x10 format.
A total of 500 log growing TMD8 cells are seeded per well in 5 uL of a RPMI with glutamine (or Glutamax), without phenol red plus 5% FBS and 1X Pen/Strep into 1536 -solid white high base tissue culture treated Greiner One Bio Plates (789173-F) using a multidrop combi dispenser and a small sterile cassette. Compounds and controls totaling 23nL per well (negative control DMSO and positive control 9.2 uM Bortezomib-final) are immediately added to the plates using a 1536 head pin tool from Kalypsys. The plates are then covered with stainless steel gasket lids from Kalypsys and incubated for either 16 hours at 37C under 95% relative humidity with 5% CO2. After the desired incubation time, the plates are removed and allowed to reach room temperature before 3 uL of the Caspase Glo reagent (Promega) is added using an Aurora Flying Reagent Dispenser Bioraptor. The plates are then spun at 1000 rpms to remove bubbles and incubated for 15 minutes at room temperature before read on a ViewLux using a luminescent filter with a 10 second exposure. The relative luciferase units are used to calculated percent activity using DMSO as 0% and Bortezomib as 100%.
Potency is the fitted concentration of half-maximal effect.

Row | Compound | Potency
1 | CS(=O)(=O)c1cccc(CNc2nc(Nc3ccc4c(c3)CCC(=O)N4)ncc2C(F)(F)F)c1 | inactive
2 | CCc1cc(Nc2nccc(-c3c(-c4ccc(OC)c(C(=O)Nc5c(F)cccc5F)c4)nc4ccccn34)n2)c(OC)cc1N1CCC(N2CCN(S(C)(=O)=O)CC2)CC1 | inactive
3 | COCC(=O)NCC=Cc1ccc2ncnc(Nc3ccc(Oc4ccc(C)nc4)c(C)c3)c2c1 | inactive
4 | NC(=O)c1ccc(I)c([N+](=O)[O-])c1 | inactive
5 | O=C(Nc1nc2ccccc2n1CCN1CCOCC1)c1cccc([N+](=O)[O-])c1 | inactive
6 | CC(=O)NC(C)c1ccc(Oc2ccc(OC(C)C)cc2)cc1 (stereo not given) | inactive
7 | O=C(O)[C@@H](c1ccc(OCc2ccc3ccccc3n2)cc1)C1CCCC1 | inactive
8 | CC(C)OC(=O)C1=CN(C(=O)c2ccc(F)c(F)c2)CC(C)(C)c2c1[nH]c1ccccc21 | inactive
9 | CN(C)c1ccc(C2Nc3ccc4ccccc4c3C3=C2C(=O)CC(C)(C)C3)cc1Br (stereo not given) | inactive
10 | CO[C@@H]1[C@H](N(C)C(=O)c2ccccc2)C[C@H]2O[C@]1(C)n1c3ccccc3c3c4c(c5c6ccccc6n2c5c31)C(=O)NC4 | 2.09 µM (active)
11 | Nc1nccc(-c2ccc3noc(-c4ccc(Cl)cc4)c3c2)n1 | inactive
12 | Cc1ccc(NC(=O)c2cccc(C(C)(C)C#N)c2)cc1Nc1ccc2ncn(C)c(=O)c2c1 | 26.4 µM (active)
13 | CCOc1cc(C(=O)Nc2ccc(Cl)c(-c3nc4ccccc4[nH]3)c2)cc(OCC)c1OCC | inactive
14 | NC(=O)c1ccc(-c2nc(-c3ccc4c(c3)OCO4)c(-c3ccccn3)[nH]2)cc1 | inactive
15 | Fc1ccc(Cl)cc1-c1nc(Nc2ccncc2)c2nccnc2n1 | inactive
16 | Cc1cc2c(C(C)C)c(O)c(O)c(C=O)c2c(O)c1-c1c(C)cc2c(C(C)C)c(O)c(O)c(C=O)c2c1O | inactive
17 | CCN(CC)CCCC(C)Nc1nc(C)cc(Nc2ccc3nc(C)cc(N)c3c2)n1 (stereo not given) | inactive
18 | O=C(C=Cc1ccc(/C=C/C(=O)Nc2ccc(C3=NCCN3)cc2)cc1)Nc1ccc(C2=NCCN2)cc1 | inactive
19 | OCCn1cc(-c2cnc3nnn(Cc4ccc5ncccc5c4)c3n2)cn1 | inactive
20 | Cc1cc([C@@H](C)Nc2ccccc2C(=O)O)c2nc(N3CCOCC3)cc(=O)n2c1 | inactive

Row | Compound | Potency
21 | Nc1cccc(S(=O)(=O)N2CCCN(S(=O)(=O)c3ccc4c(c3)OCCO4)CC2)c1 | inactive
22 | O=C1CCCC2=C1C(c1[nH]ncc1Cl)N=C(Nc1nc3ccccc3o1)N2 (stereo not given) | inactive
23 | CNC(=O)c1ccc(N2C(=S)N(c3ccc(C#N)c(C(F)(F)F)c3)C(=O)C2(C)C)cc1F | inactive
24 | Cc1c(CCOc2ccc(C(=O)O)cc2)c2cc(Cl)ccc2n1C(c1ccccc1)c1ccccc1 | inactive
25 | CCN(CCCO)CCCOc1ccc2c(Nc3cc(CC(=O)Nc4cccc(F)c4)[nH]n3)ncnc2c1 | inactive
26 | Cc1cc(Nc2nc(N[C@@H](C)c3ncc(F)cn3)ncc2Cl)n[nH]1 | inactive
27 | Cc1[nH]c(=O)c(C#N)cc1-c1ccc2nccn2c1 | inactive
28 | CS(=O)(=O)Oc1ccc2c(NC(N)=O)c(C(=O)c3ccc(Cl)cc3Cl)oc2c1 | inactive
29 | CC(c1cc2ccccc2s1)N(O)C(N)=O (stereo not given) | inactive
30 | CC(C)(N)C(=O)N[C@H](COCc1ccccc1)C(=O)N1CCC2(CC1)CN(S(C)(=O)=O)c1ccccc12 | inactive
31 | Cc1cc(C=c2sc3nc4ccccc4n3c2=O)c(C)n1-c1ccccc1 | inactive
32 | CCOc1cc(C=C2C(=O)N(c3ccccc3)N=C2C)cc(Cl)c1OCC(=O)OC | inactive
33 | Cc1ccnc(NS(=O)(=O)c2ccc(NC(=O)Nc3ccc(S(=O)(=O)Nc4nccc(C)n4)cc3)cc2)n1 | 23.5 µM (active)
34 | COCCNCCCn1c(C(=O)CF)c(-c2ccc(C)cc2)c2c(N)ncnc21 | inactive
35 | Cn1c(=O)c(F)c(Nc2ccc(I)cc2F)c2c(=O)n(C[C@@H](O)CO)cnc21 | inactive
36 | COc1cc2c(cc1OC)CN(CCc1ccc(NC(=O)c3cccc4c(=O)c5cccc(OC)c5[nH]c34)cc1)CC2 | inactive
37 | CS(=O)(=O)c1ccc(C(=O)Nc2ccc(Cl)c(-c3ccccn3)c2)c(Cl)c1 | inactive
38 | O=C(O)CCc1ccc(NCc2cccc(Oc3ccccc3)c2)cc1 | inactive
39 | Cc1cccc(-c2[nH]c(C(C)(C)C)nc2-c2ccc3nccnc3c2)n1 | inactive
40 | Cc1csc(NC(=O)c2sc3nc4c(c(C(F)(F)F)c3c2N)CCC4)n1 | inactive
